In all, about 350,000 compounds went through this assay and about 700 (0.2%) were called active. Calls come from the whole dose curve; as a rule, active = well fitted inhibition curve with a large enough effect; inconclusive = small, poorly fitted or top-dose-only effect; inactive = flat fitted curve, though single readings scatter. Shown is part of a subset that was picked to be rich in actives.
Biological target: RecQ-like DNA helicase BLM (Homo sapiens) (UniProt P54132)
Experiment: qHTS Assay for Inhibitors of Bloom's syndrome helicase (BLM); note: nearly all actives have a fitted effect of over 35% in size;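 for activity change, negative = inhibition: plate controls were vehicle for no effect and no enzyme for full effect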
Details: recombinant BLM DNA unwinding, fluorescence dequenching; series mostly up to 56.1 µM; activity change, negative = inhibition: at the top concentration
Potency is the fitted concentration of half-maximal effect.

RecQ-like DNA helicase BLM (Homo sapiens), sequence (P54132 whole entry, looked up): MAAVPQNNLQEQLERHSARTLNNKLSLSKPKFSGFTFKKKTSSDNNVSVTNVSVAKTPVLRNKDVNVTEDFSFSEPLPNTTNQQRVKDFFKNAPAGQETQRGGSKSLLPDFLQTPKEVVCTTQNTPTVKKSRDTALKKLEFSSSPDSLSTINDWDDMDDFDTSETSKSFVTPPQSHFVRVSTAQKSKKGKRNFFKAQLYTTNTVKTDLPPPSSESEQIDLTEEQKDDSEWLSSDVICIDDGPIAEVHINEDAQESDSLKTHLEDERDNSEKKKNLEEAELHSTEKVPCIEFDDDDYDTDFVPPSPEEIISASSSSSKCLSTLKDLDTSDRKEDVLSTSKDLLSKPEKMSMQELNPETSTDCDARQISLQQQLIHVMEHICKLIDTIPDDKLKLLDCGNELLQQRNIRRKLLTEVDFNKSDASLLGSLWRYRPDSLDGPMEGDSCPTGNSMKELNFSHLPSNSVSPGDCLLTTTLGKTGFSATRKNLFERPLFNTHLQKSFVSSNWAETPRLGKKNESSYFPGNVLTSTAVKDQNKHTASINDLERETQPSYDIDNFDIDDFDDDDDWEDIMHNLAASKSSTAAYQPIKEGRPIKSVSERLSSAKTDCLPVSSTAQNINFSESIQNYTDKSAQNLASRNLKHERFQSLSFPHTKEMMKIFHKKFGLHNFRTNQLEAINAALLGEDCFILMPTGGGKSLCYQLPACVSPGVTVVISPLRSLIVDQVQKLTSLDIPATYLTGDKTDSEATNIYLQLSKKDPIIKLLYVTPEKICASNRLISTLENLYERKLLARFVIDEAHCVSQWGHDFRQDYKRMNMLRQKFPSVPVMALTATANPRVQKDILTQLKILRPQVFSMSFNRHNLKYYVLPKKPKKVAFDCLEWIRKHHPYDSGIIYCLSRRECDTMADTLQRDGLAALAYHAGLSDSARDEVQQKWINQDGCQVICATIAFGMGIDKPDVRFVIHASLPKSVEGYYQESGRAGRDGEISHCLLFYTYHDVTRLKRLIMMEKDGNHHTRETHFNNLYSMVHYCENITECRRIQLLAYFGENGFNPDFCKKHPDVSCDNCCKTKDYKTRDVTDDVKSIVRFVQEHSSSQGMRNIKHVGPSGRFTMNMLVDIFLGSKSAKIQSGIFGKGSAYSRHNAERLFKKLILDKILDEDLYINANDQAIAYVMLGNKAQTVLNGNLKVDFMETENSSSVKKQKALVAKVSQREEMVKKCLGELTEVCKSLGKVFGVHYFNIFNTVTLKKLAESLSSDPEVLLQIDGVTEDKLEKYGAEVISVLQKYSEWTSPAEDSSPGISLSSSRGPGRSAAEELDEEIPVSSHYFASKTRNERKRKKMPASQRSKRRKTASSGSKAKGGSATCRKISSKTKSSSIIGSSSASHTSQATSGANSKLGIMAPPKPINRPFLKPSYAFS

| Structure (SMILES) | activity change, negative = inhibition | Potency |
| --- | --- | --- |
| C/C=C/C=N/NC(=O)c1ccncc1 | 2.91% (inactive) | – |
| C=C1O[C@@](CO)(n2cnc3c(N)ncnc32)[C@H](O)[C@@H]1O | 0.613% (inactive) | – |
| COc1ccc(S(=O)(=O)NCC(c2ccc(N(C)C)cc2)N2CCc3ccccc32)cc1OC (stereo unspecified) | -10.6% (inactive) | – |
| O=C(c1cnccn1)N1CCC[C@@]2(CCN(Cc3ccncc3)C2)C1 | 4.22% (inactive) | – |
| Oc1ccc(N=Cc2c(O)ccc3ccccc23)cc1 | – | 31.6 µM (active) |
| Clc1ccccc1CSc1nncn2c1cc1occc12 | -3.01% (inactive) | – |
| O=C(c1cnccn1)N1CCC2(CCN(Cc3cc(C(F)(F)F)cc(C(F)(F)F)c3)CC2)CC1 | -6.6% (inactive) | – |
| CC(C)C1=CC2=CC[C@H]3[C@](C)(C(=O)O)CCC[C@]3(C)C2CC1 (stereo partly specified) | 4.37% (inactive) | – |
| CC1CN(C(=O)N2CCC(C(=O)NCc3ccco3)CC2)c2cc(Cl)ccc2O1 (stereo unspecified) | -7.62% (inactive) | – |
| Nc1ncn(C2OC(CO)C(O)C2O)c(=O)n1 (stereo unspecified) | -5.76% (inactive) | – |
| Cc1ccc(-c2nc(SCc3ccc(Br)cc3)n3[nH]c(=O)cc3n2)cc1 | – | 28.2 µM (active) |
| COc1ccc(N2CCN(C(=O)CSCc3nc(-c4ccccc4Cl)oc3C)CC2)cc1 | -3.38% (inactive) | – |
| Cc1c(CC(=O)N2CCN(C(=O)C3COc4ccccc4O3)CC2)c(=O)oc2c(O)c(O)ccc12 (stereo unspecified) | – | 8.91 µM (active) |
| O=c1cc2nc(-c3ccccc3)nc(SCCOc3ccc(Cl)cc3)n2[nH]1 | -17.2% (inactive) | – |
| CCCS(=O)(=O)c1ncc(Cl)c(C(=O)Nc2scc(-c3ccccc3)c2C(=O)OCC)n1 | 0.746% (inactive) | – |
| O=C(O)c1ccc(/C=C2/SC(=S)N(c3cccc(C(F)(F)F)c3)C2=O)cc1 | -13.8% (inactive) | – |
| COc1ccc(C(=O)N2CCC3(CCCN(C(c4ccccc4)c4ccccc4)C3)CC2)cc1 | -11% (inactive) | – |
| COC(=O)[C@@]1(C)C=C[C@@H](Cc2ccccc2)N1C(C)=O | 0.615% (inactive) | – |
| FC(F)(F)c1ccccc1-c1nc(-n2ccnc2)c2ccccc2n1 | -3.83% (inactive) | – |

| Structure (SMILES) | activity change, negative = inhibition | Potency |
| --- | --- | --- |
| CCc1nn(CC(=O)NCC(C)c2ccccc2)c(=O)c2cc3occc3n12 (stereo unspecified) | 3.04% (inactive) | – |
| Cc1ccc(-c2nn(-c3ccccc3)cc2/C=C2\SC(=S)N(CCCCCC(=O)O)C2=O)o1 | – | 28.2 µM (active) |
| FC(F)(F)c1ccccc1-c1cc(NCc2ccccc2)ncn1 | -0.252% (inactive) | – |
| C=C1CCN(C(CC(C)C)C(=O)N2CCOCC2)S(=O)(=O)c2ccccc21 (stereo unspecified) | -13.3% (inactive) | – |
| C[C@@H]1C[C@H]2[C@@H]3C[C@H](F)C4=CC(=O)C=C[C@@]4(C)[C@]3(F)[C@H](O)C[C@]2(C)[C@@]1(O)C(=O)CO | 2.68% [at 21.4 µM] (inactive) | – |
| COC(=O)CC1c2ccccc2C(Cc2ccc(OC)cc2)=C(C)N1C(=O)OC (stereo unspecified) | 1.25% [at 12.4 µM] (inactive) | – |
| Cc1noc(C)c1C(=O)NCCc1ccc(S(N)(=O)=O)cc1 | -0.714% (inactive) | – |
| CS(=O)(=O)c1ccc2nc(NC(=O)c3ccc(Cl)nc3)sc2c1 | – | 17.8 µM (active) |
| CCOC(=O)c1ccc(-c2ccc(/C=C(\C#N)C(=O)Nc3ccc(OCC)cc3)o2)cc1 | -5.55% (inactive) | – |
| CC1(C)OC2CC(=O)OC[C@@]23C1CC(=O)[C@]1(C)C3CC[C@@]2(C)C(c3ccoc3)OC(=O)C3O[C@@]321 (stereo partly specified) | -17.7% (inactive) | – |
| COc1ccc(-c2nc3c(c4c2C[C@H](c2ccccc2)OC4)CN(C(=O)C2CC2)CC3)c(C)c1 | -3.76% [at 12.4 µM] (inactive) | – |
| Cc1cccc(-c2nc(SCc3ccc(Br)cc3)n3[nH]c(=O)cc3n2)c1 | -2.52% (inactive) | – |
| COc1ccc2c3c1OC1CC(O)C=C[C@@]31CCN(C)C2 (stereo partly specified) | -12.8% (inactive) | – |
| CC(C)(C)c1ccc(OC2C=CC(C#Cc3ccccc3)OC2CO)cc1 (stereo unspecified) | -1.55% [at 12.4 µM] (inactive) | – |
| COCCn1c(=O)c(CCc2ccccc2)nc2cnc(N3CCNCC3)nc21 | 2.72% (inactive) | – |
| O=c1c(-c2cc(F)cc(F)c2)nc2cnc(Oc3ccccc3)nc2n1C[C@H]1CCCO1 | -7.56% (inactive) | – |
| Cc1cc(N=Nc2ccc3ccccc3c2)ccc1O | -11% (inactive) | – |
| COc1ccc(-c2nc(-c3ccccc3)oc2Nc2ccc3ccccc3c2)cc1 | 3.96% (inactive) | – |
| Cc1ccc(NC(=O)CSc2nc(CSc3ccc(C)cc3)cc(=O)[nH]2)cc1 | -5.28% (inactive) | – |

| Structure (SMILES) | activity change, negative = inhibition | Potency |
| --- | --- | --- |
| Cc1ccc2c(=O)c(C(=O)c3cccc(Cl)c3)cn(CC(=O)NCc3ccccc3)c2n1 | 1.52% (inactive) | – |
| C=C1C([C@@]2(C)C(OC(C)=O)CC(=O)O[C@@](C)(COC(C)=O)C2CC(=O)OC)C(OC=O)C(OC(=O)C(O)C(C)CC)[C@]2(C)C(c3ccoc3)CC(=O)C12O (stereo partly specified) | 2.02% (inactive) | – |
| Oc1c(C(c2ccc(F)cc2)N2CCN(Cc3ccccc3)CC2)sc2nc(-c3ccco3)nn12 (stereo unspecified) | -2.07% (inactive) | – |
| Cc1ccc(S(=O)(=O)NC(=O)COc2ccccc2C)cc1 | -0.852% (inactive) | – |
| Cc1cccc(C)c1NC(=O)NC1=CCCN1C | -6.49% (inactive) | – |
| O=C(CSc1nccn1Cc1ccc(Cl)cc1)NCc1ccccc1 | -3.71% (inactive) | – |
| Cc1cccc(CNc2ccnc(-c3cccnc3)n2)c1 | -2.36% (inactive) | – |
| Cc1ccc(-c2nnc(SCC(=O)NCc3ccccc3)nc2-c2ccc(C)cc2)cc1 | -9.64% (inactive) | – |
| C=CCC(C)(O)c1ccco1 (stereo unspecified) | 1.35% (inactive) | – |
| CCOC(=O)c1c(SCC(=O)Nc2cccc(C)c2C)nc(=O)[nH]c1C | -1.44% (inactive) | – |
| Cc1ccc(OCCCC(=O)Nc2ccc(S(=O)(=O)Nc3cc(C)nc(C)n3)cc2)cc1 | -3.4% (inactive) | – |
| COC(=O)C1(C)C=CC2(CCCCC2)N1C(C)=O (stereo unspecified) | -1.29% (inactive) | – |
| CC(C)C(N)C(=O)OCCOCn1cnc2c(=O)[nH]c(N)nc21 (stereo unspecified) | -7.58% (inactive) | – |
| COC1C[C@@H](O[C@@H]2C(C)C(=O)OC(C)C(C)C(O)C(C)C(=O)[C@@]3(CO3)CC(C)C(OC3OC(C)CC(N(C)C)C3O)C2C)OC(C)[C@@H]1O (stereo partly specified) | -4.86% (inactive) | – |
| O=C(c1cnccn1)N1CCC2(CCCN(Cc3ccccc3)C2)CC1 | 4.7% (inactive) | – |
| COc1ccccc1CNc1ncnc2ccc(-c3c(C)noc3C)cc12 | 1.02% (inactive) | – |
| N[C@@H](C(=O)O)c1ccc(P(=O)(O)O)cc1 | 1.25% (inactive) | – |
| Oc1ccc(Cl)c2c1CCC2 | -5.49% (inactive) | – |
